# Reference: publication PMC7862700, “An all-to-all approach to the identification of sequence-specific readers for epigenetic DNA modifications on cytosine”
# Columns and labels:
# Assay in all cases: DAPPL (digital affinity profiling via proximity ligation, sequencing); 10 mM Tris-HCl pH 7.5, 50 mM NaCl, 1 mM DTT, 4% glycerol, room temperature, 30 min; GST-TFs on glutathione beads, 16-mer random dsDNA library, 0.1% formaldehyde crosslink after washing; high values mean tight binding
# [1] = molecular target: T1, FLI1 (Homo sapiens, UniProt Q01543 1-452); conditions: protein: recombinant; tags: N-terminal GST; dsDNA, one strand shown
# T1 sequence: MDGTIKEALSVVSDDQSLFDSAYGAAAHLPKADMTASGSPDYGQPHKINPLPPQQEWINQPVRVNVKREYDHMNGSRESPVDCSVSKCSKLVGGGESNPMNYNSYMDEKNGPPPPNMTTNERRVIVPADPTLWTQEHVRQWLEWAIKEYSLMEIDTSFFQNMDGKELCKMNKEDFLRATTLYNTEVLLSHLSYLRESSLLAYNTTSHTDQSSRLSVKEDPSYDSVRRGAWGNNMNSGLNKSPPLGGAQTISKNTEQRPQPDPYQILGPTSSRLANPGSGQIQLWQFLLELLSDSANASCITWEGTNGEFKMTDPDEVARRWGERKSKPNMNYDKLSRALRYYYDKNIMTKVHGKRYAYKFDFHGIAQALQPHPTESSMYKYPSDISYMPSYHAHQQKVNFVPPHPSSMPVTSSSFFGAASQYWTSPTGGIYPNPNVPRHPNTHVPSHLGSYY
# Method in brief: (§1)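 After expression in yeast as GST fusions, human transcription factors were bound to glutathione beads, DNA-barcoded and mixed with a tag-only sample. The pools were incubated with 200 nmole of a 16-mer random double-stranded DNA library in Tris/NaCl/DTT/glycerol buffer (30 min, room temperature), washed and crosslinked with 0.1% formaldehyde. Proximity ligation with BsaI/T4 ligase ran for 1 h at 37 °C, before PCR amplification and sequencing on an Illumina NextSeq500. Binding signal is a hexamer's read frequency for a factor divided by its frequency for the tag-only sample.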
# [2] = molecular target: T2, ELK1 (Homo sapiens, UniProt P19419 1-428); conditions: protein: recombinant; tags: N-terminal GST; dsDNA, one strand shown
# T2 sequence: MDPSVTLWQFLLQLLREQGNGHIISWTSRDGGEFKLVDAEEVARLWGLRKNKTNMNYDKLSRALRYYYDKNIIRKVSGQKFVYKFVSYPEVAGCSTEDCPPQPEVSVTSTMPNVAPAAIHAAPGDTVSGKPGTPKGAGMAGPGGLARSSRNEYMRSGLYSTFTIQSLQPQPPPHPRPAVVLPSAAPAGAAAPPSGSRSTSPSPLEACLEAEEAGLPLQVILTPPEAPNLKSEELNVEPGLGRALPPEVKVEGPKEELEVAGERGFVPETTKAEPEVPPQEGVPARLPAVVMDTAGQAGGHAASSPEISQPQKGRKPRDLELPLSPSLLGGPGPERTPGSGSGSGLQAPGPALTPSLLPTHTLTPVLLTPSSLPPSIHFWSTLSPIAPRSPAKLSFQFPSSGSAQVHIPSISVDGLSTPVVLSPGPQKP
# Method in brief: as §1
# [3] = molecular target: T3, GABPA (Homo sapiens, UniProt Q06546 1-454); conditions: protein: recombinant; tags: N-terminal GST; dsDNA, one strand shown
# T3 sequence: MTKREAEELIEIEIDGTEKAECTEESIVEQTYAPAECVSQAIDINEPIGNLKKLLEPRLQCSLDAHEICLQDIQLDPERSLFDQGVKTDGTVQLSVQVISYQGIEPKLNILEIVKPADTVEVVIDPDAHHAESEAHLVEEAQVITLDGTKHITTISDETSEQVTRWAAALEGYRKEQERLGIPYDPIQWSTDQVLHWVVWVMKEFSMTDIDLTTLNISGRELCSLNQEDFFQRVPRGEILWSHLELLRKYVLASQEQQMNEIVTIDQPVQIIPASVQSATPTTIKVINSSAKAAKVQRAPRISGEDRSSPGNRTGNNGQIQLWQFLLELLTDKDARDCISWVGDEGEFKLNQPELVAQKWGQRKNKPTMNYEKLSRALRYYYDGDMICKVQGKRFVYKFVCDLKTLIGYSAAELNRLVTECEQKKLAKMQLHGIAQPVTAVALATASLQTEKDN
# Method in brief: as §1
# [4] = molecular target: T4, ERG (Homo sapiens, UniProt P11308 1-479); conditions: protein: recombinant; tags: N-terminal GST; dsDNA, one strand shown
# T4 sequence: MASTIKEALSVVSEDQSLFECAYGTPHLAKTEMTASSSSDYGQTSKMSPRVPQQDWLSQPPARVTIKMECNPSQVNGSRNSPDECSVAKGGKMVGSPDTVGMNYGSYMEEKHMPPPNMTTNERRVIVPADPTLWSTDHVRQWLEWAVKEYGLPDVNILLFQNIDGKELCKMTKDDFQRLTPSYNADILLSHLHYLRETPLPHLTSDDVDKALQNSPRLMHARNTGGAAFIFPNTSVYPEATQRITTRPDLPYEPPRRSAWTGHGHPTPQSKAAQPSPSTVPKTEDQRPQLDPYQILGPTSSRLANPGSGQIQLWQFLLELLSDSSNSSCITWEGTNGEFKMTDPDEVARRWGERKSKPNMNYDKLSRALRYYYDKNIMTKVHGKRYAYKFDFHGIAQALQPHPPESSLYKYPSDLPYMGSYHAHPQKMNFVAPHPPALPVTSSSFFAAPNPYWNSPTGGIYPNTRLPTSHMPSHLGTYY
# Method in brief: as §1
# [5] = molecular target: ELF1 (Homo sapiens, UniProt P32519 1-619); conditions: protein: recombinant; tags: N-terminal GST; dsDNA, one strand shown
# Method in brief: as §1
# [6] = molecular target: T5, EHF (Homo sapiens, UniProt Q9NZC4 1-300); conditions: protein: recombinant; tags: N-terminal GST; dsDNA, one strand shown
# T5 sequence: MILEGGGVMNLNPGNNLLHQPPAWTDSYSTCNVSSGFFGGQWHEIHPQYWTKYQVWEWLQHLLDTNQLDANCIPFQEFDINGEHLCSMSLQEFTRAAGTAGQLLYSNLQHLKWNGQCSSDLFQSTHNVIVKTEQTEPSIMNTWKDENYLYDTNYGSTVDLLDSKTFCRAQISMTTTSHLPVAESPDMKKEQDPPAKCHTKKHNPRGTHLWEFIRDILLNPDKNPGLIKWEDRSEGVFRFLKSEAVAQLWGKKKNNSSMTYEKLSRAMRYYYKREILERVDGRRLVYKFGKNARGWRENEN
# Method in brief: as §1
# [7] = molecular target: SPI1 (Homo sapiens, UniProt P17947 1-270); conditions: protein: recombinant; tags: N-terminal GST; dsDNA, one strand shown
# Method in brief: as §1
# [8] = molecular target: SPIB (Homo sapiens, UniProt Q01892 1-262); conditions: protein: recombinant; tags: N-terminal GST; dsDNA, one strand shown
# Method in brief: as §1
# [9] = molecular target: T6, ELK3 (Homo sapiens, UniProt P41970 1-407); conditions: protein: recombinant; tags: N-terminal GST; dsDNA, one strand shown
# T6 sequence: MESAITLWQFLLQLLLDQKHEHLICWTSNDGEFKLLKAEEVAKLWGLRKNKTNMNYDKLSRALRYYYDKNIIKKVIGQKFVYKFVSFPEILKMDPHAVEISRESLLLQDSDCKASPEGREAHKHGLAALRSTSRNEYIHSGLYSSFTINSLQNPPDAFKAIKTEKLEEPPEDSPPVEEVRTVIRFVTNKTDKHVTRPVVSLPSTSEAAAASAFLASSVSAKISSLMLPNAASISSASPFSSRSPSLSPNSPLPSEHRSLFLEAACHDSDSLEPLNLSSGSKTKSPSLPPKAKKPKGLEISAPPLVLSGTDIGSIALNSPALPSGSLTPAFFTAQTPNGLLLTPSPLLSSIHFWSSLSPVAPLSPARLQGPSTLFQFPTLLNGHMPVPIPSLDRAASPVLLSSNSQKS
# Method in brief: as §1
# [10] = molecular target: T7, FEV (Homo sapiens, UniProt Q99581 1-238); conditions: protein: recombinant; tags: N-terminal GST; dsDNA, one strand shown
# T7 sequence: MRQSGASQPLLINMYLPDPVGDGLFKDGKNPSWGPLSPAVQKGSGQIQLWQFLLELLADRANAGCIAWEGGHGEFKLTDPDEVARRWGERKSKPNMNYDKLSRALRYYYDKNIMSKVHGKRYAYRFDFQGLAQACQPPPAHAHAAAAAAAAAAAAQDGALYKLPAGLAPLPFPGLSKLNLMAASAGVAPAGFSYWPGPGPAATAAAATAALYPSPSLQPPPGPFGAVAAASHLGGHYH
# Method in brief: as §1
# [11] = molecular target: ETV5 (Homo sapiens, UniProt P41161 1-510); conditions: protein: recombinant; tags: N-terminal GST; dsDNA, one strand shown
# Method in brief: as §1
# [12] = molecular target: HSF1 (Homo sapiens, UniProt Q00613 1-529); conditions: protein: recombinant; tags: N-terminal GST; chain copies: 3; dsDNA, one strand shown
# Method in brief: as §1
# [13] = molecular target: T8, SPIC (Homo sapiens, UniProt Q8N5J4 1-248); conditions: protein: recombinant; tags: N-terminal GST; dsDNA, one strand shown
# T8 sequence: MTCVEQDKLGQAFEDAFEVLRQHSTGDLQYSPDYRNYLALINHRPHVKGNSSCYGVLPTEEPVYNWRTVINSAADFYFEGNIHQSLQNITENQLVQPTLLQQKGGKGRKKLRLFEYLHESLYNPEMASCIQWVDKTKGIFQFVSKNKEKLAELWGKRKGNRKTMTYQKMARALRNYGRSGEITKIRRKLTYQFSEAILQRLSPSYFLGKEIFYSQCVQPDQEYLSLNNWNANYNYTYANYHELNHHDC
# Method in brief: as §1
# [14] = molecular target: ELF4 (Homo sapiens, UniProt Q99607 1-663); conditions: protein: recombinant; tags: N-terminal GST; dsDNA, one strand shown
# Method in brief: as §1
# [15] = molecular target: T9, ELK4 (Homo sapiens, UniProt P28324-2 1-405); conditions: protein: recombinant; tags: N-terminal GST; dsDNA, one strand shown
# T9 sequence: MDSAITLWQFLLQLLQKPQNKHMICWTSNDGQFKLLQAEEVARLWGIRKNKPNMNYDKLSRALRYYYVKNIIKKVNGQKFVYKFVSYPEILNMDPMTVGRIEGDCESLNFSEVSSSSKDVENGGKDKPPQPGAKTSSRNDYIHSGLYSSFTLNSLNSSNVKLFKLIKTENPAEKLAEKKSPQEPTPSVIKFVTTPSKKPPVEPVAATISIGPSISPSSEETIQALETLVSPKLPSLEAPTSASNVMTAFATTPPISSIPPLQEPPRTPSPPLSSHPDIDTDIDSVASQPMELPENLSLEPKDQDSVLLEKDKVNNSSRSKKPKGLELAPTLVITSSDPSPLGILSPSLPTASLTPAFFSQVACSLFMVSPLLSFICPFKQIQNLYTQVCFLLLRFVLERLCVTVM
# Method in brief: as §1
# [16] = molecular target: T10, ETV2 (Homo sapiens, UniProt O00321 1-342); conditions: protein: recombinant; tags: N-terminal GST; dsDNA, one strand shown
# T10 sequence: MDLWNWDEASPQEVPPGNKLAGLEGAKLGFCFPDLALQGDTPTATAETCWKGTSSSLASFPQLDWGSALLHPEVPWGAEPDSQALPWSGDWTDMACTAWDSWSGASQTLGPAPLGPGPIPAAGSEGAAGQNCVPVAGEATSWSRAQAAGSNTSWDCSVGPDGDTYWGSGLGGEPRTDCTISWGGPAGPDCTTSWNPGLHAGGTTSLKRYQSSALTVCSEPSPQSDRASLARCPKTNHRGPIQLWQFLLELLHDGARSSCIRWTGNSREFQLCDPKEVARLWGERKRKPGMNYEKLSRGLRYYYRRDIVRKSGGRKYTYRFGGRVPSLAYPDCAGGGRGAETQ
# Method in brief: as §1
# [17] = molecular target: T11, ELF3 (Homo sapiens, UniProt P78545 1-371); conditions: protein: recombinant; tags: N-terminal GST; dsDNA, one strand shown
# T11 sequence: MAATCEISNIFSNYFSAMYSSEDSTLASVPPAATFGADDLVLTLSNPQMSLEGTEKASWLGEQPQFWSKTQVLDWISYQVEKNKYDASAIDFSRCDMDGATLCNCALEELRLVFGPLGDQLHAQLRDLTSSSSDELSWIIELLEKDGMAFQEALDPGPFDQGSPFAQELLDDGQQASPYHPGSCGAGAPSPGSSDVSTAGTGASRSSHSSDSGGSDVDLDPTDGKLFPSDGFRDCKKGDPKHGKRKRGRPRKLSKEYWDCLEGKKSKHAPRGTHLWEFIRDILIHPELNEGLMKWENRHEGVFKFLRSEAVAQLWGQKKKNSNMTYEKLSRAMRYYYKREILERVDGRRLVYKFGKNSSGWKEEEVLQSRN
# Method in brief: as §1
# [18] = molecular target: CRX (Homo sapiens, UniProt O43186 1-299); conditions: protein: recombinant; tags: N-terminal GST; dsDNA, one strand shown
# Method in brief: as §1
# [19] = molecular target: ETV1 (Homo sapiens, UniProt P50549 1-477); conditions: protein: recombinant; tags: N-terminal GST; dsDNA, one strand shown
# Method in brief: as §1
# ELF4, sequence (Q99607 whole entry): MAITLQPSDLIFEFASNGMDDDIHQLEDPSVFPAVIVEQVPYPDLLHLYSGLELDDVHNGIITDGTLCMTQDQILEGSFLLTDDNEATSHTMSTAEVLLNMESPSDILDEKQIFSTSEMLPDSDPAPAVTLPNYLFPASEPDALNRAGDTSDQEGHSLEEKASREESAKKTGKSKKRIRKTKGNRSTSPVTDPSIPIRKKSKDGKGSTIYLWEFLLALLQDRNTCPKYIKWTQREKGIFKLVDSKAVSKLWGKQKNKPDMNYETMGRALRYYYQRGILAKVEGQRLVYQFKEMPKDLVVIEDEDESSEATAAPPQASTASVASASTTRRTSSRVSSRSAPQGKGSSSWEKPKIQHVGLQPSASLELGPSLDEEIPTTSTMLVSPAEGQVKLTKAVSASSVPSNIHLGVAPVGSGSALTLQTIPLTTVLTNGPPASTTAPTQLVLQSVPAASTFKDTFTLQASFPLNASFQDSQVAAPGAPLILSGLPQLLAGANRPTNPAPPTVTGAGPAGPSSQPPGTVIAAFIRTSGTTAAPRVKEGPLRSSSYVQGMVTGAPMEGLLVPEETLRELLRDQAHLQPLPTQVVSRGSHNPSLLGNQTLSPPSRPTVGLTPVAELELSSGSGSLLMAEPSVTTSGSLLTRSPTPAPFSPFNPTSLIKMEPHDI
# ETV1, sequence (P50549 whole entry): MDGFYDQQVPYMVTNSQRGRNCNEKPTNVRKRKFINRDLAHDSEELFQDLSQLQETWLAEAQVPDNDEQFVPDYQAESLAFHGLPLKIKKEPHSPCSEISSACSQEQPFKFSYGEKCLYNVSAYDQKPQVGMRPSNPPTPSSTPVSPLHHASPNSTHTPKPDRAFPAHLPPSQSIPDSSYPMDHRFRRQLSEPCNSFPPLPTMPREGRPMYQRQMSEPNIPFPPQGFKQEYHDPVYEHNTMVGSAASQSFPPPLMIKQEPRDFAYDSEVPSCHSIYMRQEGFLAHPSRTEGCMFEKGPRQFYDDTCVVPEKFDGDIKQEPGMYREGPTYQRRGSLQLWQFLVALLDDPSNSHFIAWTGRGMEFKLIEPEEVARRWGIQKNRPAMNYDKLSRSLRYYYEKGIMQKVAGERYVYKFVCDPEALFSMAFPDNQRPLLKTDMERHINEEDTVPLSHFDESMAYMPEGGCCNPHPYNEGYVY
# ELF1, sequence (P32519 whole entry): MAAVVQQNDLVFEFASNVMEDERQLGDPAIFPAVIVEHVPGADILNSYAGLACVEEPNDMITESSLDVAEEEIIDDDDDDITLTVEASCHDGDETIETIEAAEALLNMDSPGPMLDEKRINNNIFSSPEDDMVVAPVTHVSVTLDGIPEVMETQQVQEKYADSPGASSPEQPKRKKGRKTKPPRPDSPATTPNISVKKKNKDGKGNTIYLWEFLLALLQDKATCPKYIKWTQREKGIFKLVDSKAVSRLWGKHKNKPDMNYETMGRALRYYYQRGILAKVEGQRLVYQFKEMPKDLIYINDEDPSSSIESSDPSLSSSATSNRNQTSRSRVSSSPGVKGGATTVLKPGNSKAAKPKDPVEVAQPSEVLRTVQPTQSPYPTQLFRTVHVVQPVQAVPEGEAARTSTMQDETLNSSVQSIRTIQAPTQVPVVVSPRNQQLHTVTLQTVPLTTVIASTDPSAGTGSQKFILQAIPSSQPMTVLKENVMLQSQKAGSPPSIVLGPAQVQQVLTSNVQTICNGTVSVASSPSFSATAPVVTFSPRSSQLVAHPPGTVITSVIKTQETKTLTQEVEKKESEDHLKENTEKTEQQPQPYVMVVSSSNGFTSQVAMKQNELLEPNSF
# HSF1, sequence (Q00613 whole entry): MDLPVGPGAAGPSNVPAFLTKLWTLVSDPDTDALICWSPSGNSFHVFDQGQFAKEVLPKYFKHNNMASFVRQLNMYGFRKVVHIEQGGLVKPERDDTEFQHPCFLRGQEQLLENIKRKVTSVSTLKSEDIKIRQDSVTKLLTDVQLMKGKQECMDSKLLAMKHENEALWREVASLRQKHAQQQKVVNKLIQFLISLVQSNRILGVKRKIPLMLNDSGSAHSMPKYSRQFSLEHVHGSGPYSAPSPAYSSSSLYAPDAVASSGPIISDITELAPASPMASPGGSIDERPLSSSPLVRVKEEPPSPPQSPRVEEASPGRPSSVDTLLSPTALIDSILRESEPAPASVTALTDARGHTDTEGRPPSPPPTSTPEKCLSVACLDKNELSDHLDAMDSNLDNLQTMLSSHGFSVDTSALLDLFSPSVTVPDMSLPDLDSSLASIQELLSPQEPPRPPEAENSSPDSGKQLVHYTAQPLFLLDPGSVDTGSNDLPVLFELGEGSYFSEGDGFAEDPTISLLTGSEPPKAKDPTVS
# SPIB, sequence (Q01892 whole entry): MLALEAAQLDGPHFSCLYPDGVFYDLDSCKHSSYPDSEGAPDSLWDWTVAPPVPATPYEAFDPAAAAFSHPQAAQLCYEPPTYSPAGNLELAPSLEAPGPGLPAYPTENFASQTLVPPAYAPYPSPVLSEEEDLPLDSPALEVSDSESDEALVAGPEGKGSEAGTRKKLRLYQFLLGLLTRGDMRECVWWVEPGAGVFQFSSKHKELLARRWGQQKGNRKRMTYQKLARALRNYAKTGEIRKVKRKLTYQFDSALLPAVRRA
# CRX, sequence (O43186 whole entry): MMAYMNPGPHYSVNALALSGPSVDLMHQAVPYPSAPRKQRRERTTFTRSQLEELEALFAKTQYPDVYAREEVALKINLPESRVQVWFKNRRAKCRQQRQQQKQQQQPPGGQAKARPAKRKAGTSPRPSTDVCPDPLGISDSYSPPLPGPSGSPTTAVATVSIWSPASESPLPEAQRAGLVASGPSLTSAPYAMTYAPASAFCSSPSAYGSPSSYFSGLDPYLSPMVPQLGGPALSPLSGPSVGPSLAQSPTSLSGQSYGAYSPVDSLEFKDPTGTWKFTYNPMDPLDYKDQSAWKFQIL
# ETV5, sequence (P41161 whole entry): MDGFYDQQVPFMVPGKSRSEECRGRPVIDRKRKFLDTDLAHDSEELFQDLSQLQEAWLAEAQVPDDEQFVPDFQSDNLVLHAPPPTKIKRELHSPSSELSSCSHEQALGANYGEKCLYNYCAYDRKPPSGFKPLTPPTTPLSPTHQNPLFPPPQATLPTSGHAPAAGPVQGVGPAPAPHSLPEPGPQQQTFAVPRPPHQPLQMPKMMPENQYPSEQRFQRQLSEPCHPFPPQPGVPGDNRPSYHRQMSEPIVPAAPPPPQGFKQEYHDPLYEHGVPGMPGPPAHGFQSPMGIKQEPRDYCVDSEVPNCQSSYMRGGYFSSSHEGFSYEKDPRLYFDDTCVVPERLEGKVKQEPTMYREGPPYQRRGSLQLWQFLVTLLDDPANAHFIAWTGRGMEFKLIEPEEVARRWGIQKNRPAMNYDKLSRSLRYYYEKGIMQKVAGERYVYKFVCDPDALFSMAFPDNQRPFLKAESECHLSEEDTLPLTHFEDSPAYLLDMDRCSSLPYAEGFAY
sequence,measurement,setting,value
ATATAC,binding signal,[1],"1.13 fold enrichment (6-mer frequency, TF over GST control)"
same,binding signal,[2],"1.24 fold enrichment (6-mer frequency, TF over GST control)"
same,binding signal,[3],"1.2 fold enrichment (6-mer frequency, TF over GST control)"
same,binding signal,[4],"1.18 fold enrichment (6-mer frequency, TF over GST control)"
same,binding signal,[5],"1.14 fold enrichment (6-mer frequency, TF over GST control)"
same,binding signal,[6],"1.22 fold enrichment (6-mer frequency, TF over GST control)"
same,binding signal,[7],"1.19 fold enrichment (6-mer frequency, TF over GST control)"
same,binding signal,[8],"1.21 fold enrichment (6-mer frequency, TF over GST control)"
same,binding signal,[9],"1.27 fold enrichment (6-mer frequency, TF over GST control)"
same,binding signal,[10],"1.11 fold enrichment (6-mer frequency, TF over GST control)"
same,binding signal,[11],"1.16 fold enrichment (6-mer frequency, TF over GST control)"
same,binding signal,[12],"1.12 fold enrichment (6-mer frequency, TF over GST control)"
same,binding signal,[13],"1.17 fold enrichment (6-mer frequency, TF over GST control)"
same,binding signal,[14],"1.13 fold enrichment (6-mer frequency, TF over GST control)"
same,binding signal,[15],"1.2 fold enrichment (6-mer frequency, TF over GST control)"
same,binding signal,[16],"1.12 fold enrichment (6-mer frequency, TF over GST control)"
same,binding signal,[17],"1.22 fold enrichment (6-mer frequency, TF over GST control)"
same,binding signal,[18],"1.08 fold enrichment (6-mer frequency, TF over GST control)"
same,binding signal,[19],"1.21 fold enrichment (6-mer frequency, TF over GST control)"
